Assay [1] can be described thus: Cell Viability - BJ (AID 421; calls by dose curve;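 also: potency is read from the fitted curve at half-maximal effect; cells exposed to compound for 40 hours at 37 °C before readout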). The following applies: BJ fibroblast viability, qHTS. The essentials:
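Normal human BJ foreskin fibroblasts, 1500/well in complete medium, treated 40 hr at 37 °C. Cellular ATP by CellTiter-Glo luminescence; normalized to DMSO and 100 uM tamoxifen, AC50 from Hill fit.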
A general note: In qHTS, concentration-response curves come from the screen itself.

Assay [2] in a line: Cell Viability - MRC5 (AID 434; calls by dose curve;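 also: potency is read from the fitted curve at half-maximal effect; potency reflects cytotoxicity seen as loss of intracellular ATP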). The following applies: MRC5 lung fibroblast viability, qHTS. The essentials:
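MRC5 normal human lung fibroblasts, 1500 cells/well, exposed to compound for 40 hr at 37 C. Cellular ATP was read by CellTiter-Glo luminescence; data normalized to DMSO and 100 uM tamoxifen, with AC50 from Hill fits.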

The target in assay [3] is Mitogen-activated protein kinase 10 (Mus musculus) (UniProt Q61831). In words: JNK3 AlphaScreen Assay (AID 530; active = well fitted curve in either direction with a large enough effect, not every such curve was filed as active;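 also: kinase came from lysate of stimulated human HepG2 cells; signal reports phosphorylation of biotinylated GST-cJun 1-79 at Ser73 with 10 µM ATP; % is scaled to controls: 0 for no effect and ±100 for the full control effect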). The essentials: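 Pre-activated (IL-1β/TNFα) JNK3 in HepG2 lysates phosphorylates biotin-GST-cJun(1-79), 10 uM ATP; anti-phospho-cJun(Ser73) AlphaScreen read at room temperature, pH 7.6 Tris buffer. Compounds pre-incubated 15 min as titrations.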
On the technique in general: Alpha assays give light when donor and acceptor beads are brought close together.

Assay [4] can be described thus: Cell Viability - N2a (AID 540).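 Also: plate controls were DMSO alone for no effect and tamoxifen control for full effect; nearly all actives have a fitted effect of over 45% in size.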 The following applies: N2a mouse neuroblastoma cell viability; activity change, negative = cytotoxicity: at 92.2 µM (top of the series). The essentials: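 Luminescent ATP signal (CellTiter-Glo, 20 min at room temperature) served as the viability read-out after N2a cells were treated with compounds for 40 hours at 37 °C. Concentration-response data were fitted to the Hill equation for AC50.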

Assay [5] is described as follows: Cellular Toxicity (caspase-3) HepG2 (AID 654).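 Also: cells exposed to compound for 16 hours before reading; 0% = DMSO alone and 100% = caspase signal from 100 µM tamoxifen.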 Summed up: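 Cells plated 5 hr at 37 °C, compound added, incubated 16 hr at 37 °C. Caspase-Glo 3/7 reagent followed, 20 min at room temperature, then luminescence read. Activation scored as signal increase; AC50 from Hill fit.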
Assay [6] can be described thus: Cellular Toxicity (caspase-3) BJ (AID 658).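 Also: 0% = DMSO basal and 100% = 10 µM staurosporine.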 Summed up: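 BJ human foreskin fibroblasts, 1000 cells/well, treated 16 hours at 37 °C in complete medium; caspase 3/7 activity by Caspase-Glo luminescence after 1 hr at room temperature. Normalized to DMSO and 10 uM staurosporine; AC50 from Hill fits.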
Assay [7] can be described thus: Cellular Toxicity (caspase-3) MRC-5 (AID 659).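 Also: 0% = DMSO basal and 100% = 10 µM staurosporine.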 The essentials: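 MRC-5 human normal lung fibroblasts, 1500 cells/well, treated 16 h at 37 °C in complete medium. Caspase 3/7 measured by Caspase-Glo luminescence after 1 h at room temperature. Normalized to DMSO and 10 uM staurosporine; AC50 from Hill fit.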
Assay [8] in a line: Cellular Toxicity (caspase-3) Hek293 (AID 664).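 Also: cells exposed to compound for 16 h at 37 °C before readout.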 To be noted: HEK293 caspase-3 activation, DMSO = 0%, 100 µM tamoxifen = 100%; at 92.2 µM (top of the series). The essentials: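 Cells plated, 5 hr at 37 °C; compounds added; 16 hr at 37 °C; Caspase-Glo 3/7 reagent, 20 min RT; luminescence read. Activation expressed relative to DMSO and 100 uM tamoxifen, AC50 by Hill model.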
A short description of assay [9]: Cellular Toxicity (caspase-3) N2a (AID 665).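 Also: compound exposure lasted 16 h at 37 °C before readout.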 Summed up: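 N2a cells, 1500/well, 5 h settle at 37 °C; cpd 16 h, 37 °C; Caspase-Glo 3/7, 1 h RT; luminescence. Norm: DMSO = 0, 10 uM staurosporine = 100%. AC50, Hill fit.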
Assay [10] in a line: Cellular Toxicity (caspase-3) NIH 3T3 (AID 666).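 Also: caspase signal read after 16 h compound exposure; 0% = DMSO basal and 100% = 100 µM tamoxifen stimulation.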 The essentials:
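Luminescence from aminoluciferin released by caspase-3/7 cleavage of a peptide substrate served as read-out. Mouse fibroblast NIH 3T3 cells were exposed to compounds over a concentration range for 16 hours, and AC50 values came from standard Hill modelling.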

The target in assay [11] is Cytochrome P450 3A4 (Homo sapiens) (UniProt P08684). In words: qHTS Assay for Inhibitors and Substrates of Cytochrome P450 3A4 (AID 884). Also: % is scaled to controls: 0 for no effect and ±100 for the full control effect; nearly all actives have a fitted effect of over 50% in size. Summed up:
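20 nM human CYP3A4 with 25 uM Luciferin-PPXE (at KM) in 200 mM KPO4, preincubated 10 min with compound; NADPH regeneration started a 60 min RT reaction. Luciferin detected by luminescence, normalized to 57 uM ketoconazole as full inhibition.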

A short description of assay [12]: MultiTox-Fluor Cytotoxicity Assay - LYMP1-001 - Dead Cells (AID 946).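 Also: 0% = DMSO and 100% = tetraoctylammonium bromide.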 The essentials: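 LYMP1-001 lymphoblastoid cells (2500/well) treated 16 h at 37 C. Dead-cell protease cleavage of bis-AAF-R110 read at Ex/Em 485/520. Normalized to DMSO and 15 uM tetraoctylammonium bromide; AC50 from Hill fits.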
Assay [13] in a line: MultiTox-Fluor Cytotoxicity Assay - LYMP1-002 - Live Cells (AID 955). Also: % is scaled to controls: 0 for no effect and ±100 for the full control effect. Summed up: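 Read-out is live-cell protease activity (cell-permeant GF-AFC substrate, fluorescence Ex/Em=405/510), where a decrease indicates acute toxicity. Human lymphoblastoid cells were treated 16 hours at 37 C in a concentration series, and AC50 values came from standard Hill modelling.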
The nature of assay [14]: MultiTox-Fluor Cytotoxicity Assay - LYMP1-003 - Dead Cells (AID 961).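 Also: 0% = DMSO and 100% = tetraoctylammonium bromide; nearly all actives have a fitted effect of over 70% in size.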 The essentials: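 LYMP1-003 human lymphoblastoid cells (2500/well) exposed to compound 16 h at 37 C in complete medium; dead-cell protease read with bis-AAF-R110 fluorescence (Ex/Em 485/520) after 60 min at room temperature. Normalized to DMSO and 15 uM tetraoctylammonium bromide; AC50 from Hill fit.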

The nature of assay [15]: MultiTox-Fluor Cytotoxicity Assay - LYMP1-003 - Live Cells (AID 962).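 Also: 0% = DMSO only and full loss = 92 µM tetraoctylammonium bromide; cytotoxic hits lower the live-cell protease signal.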 Summed up: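 qHTS, 1536-well; 2500 cells/well LYMP1-003; 5 hr 37 C settle; cpd 16 hr 37 C; MultiTox-Fluor reagent 60 min RT; live-cell protease fluor. 405/510; Hill-fit AC50; tetraoctylammonium bromide pos. ctrl.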
The nature of assay [16]: Cell Viability - LYMP2-026 (AID 989).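 Also: cells exposed to compound for 24 h at 37 °C; % is scaled to controls: 0 for no effect and ±100 for the full control effect; nearly all actives have a fitted effect of over 50% in size.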 Summed up:
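Luminescent ATP signal (CellTiter-Glo, 30 min room temperature) measures viable lymphoblastoid cells after 24 hr compound treatment at 37 C. Decreased ATP reflects acute toxicity; AC50 values come from Hill-equation modeling.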

Assay [17] is described as follows: Cell Viability - LYMP1-002 - Assay at 24 hr (AID 993). Also: % is scaled to controls: 0 for no effect and ±100 for the full control effect. Summed up: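 Cells plated 2500/well, 5 hr 37 C; compounds added, 24 hr 37 C; CellTiter-Glo added, 30 min RT; luminescence read. Tetraoctylammonium bromide positive control. Hill-equation AC50.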
Assay [18] can be described thus: qHTS assay for small molecule agonists of retinoid X receptor alpha signaling (AID 588544). The following applies: HEK293T RXRa-UAS-bla, beta-lactamase reporter, 18 h; 530 nm emission.
The target of assay [19] is Peroxisome proliferator-activated receptor alpha (Homo sapiens) (UniProt Q07869). In words: qHTS assay for small molecule agonists of the peroxisome proliferator-activated receptor alpha (PPARalpha) signaling pathway (AID 651778). Also: % of control where 0% means no effect. To be noted: PathHunter PPARalpha complementation, chemiluminescence, 6 h; stronger effect = higher value. Summed up: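 Enzyme-fragment complementation assay in which ligand-bound PPARalpha translocates and forms an active enzyme that generates chemiluminescence. Cells were plated overnight, exposed to compound for 6 hr at 37 C, and then given detection reagent for 60 min at room temperature.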

A short description of assay [20]: qHTS assay for cell viability of the p53RE-bla HCT-116 cell line (AID 743292). Also: % is scaled to controls: 0 for no effect and ±100 for the full control effect; nearly all actives have a fitted effect of over 55% in size. The essentials: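 CellSensor p53RE-bla HCT-116 cells (4,000/well) pre-incubated 5 h at 37 C, then exposed to compounds in DMSO for 16 h at 37 C. Viability read as ATP content by CellTiter-Glo luminescence after 30 min at room temperature.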

Where “and” joins values, the source holds several entries; their conditions need not be identical. Identical values can stand only once. Records with an inconclusive call do not appear. Calls of active or inactive are those of the source. Unless noted, calls follow the shape of the dose curve; as a rule, active = well fitted curve in the direction sought with a large enough effect; inconclusive = small, poorly fitted or top-dose-only effect, or another doubt; inactive = no such curve, though single readings can be large; an effect the other way counts as inactive or inconclusive. A value given as a limit tells only on which side of the number the result lay.

We go through five molecules from PubChem BioAssay (NCATS).

Cytochrome P450 3A4 (Homo sapiens), sequence (P08684 whole entry, looked up): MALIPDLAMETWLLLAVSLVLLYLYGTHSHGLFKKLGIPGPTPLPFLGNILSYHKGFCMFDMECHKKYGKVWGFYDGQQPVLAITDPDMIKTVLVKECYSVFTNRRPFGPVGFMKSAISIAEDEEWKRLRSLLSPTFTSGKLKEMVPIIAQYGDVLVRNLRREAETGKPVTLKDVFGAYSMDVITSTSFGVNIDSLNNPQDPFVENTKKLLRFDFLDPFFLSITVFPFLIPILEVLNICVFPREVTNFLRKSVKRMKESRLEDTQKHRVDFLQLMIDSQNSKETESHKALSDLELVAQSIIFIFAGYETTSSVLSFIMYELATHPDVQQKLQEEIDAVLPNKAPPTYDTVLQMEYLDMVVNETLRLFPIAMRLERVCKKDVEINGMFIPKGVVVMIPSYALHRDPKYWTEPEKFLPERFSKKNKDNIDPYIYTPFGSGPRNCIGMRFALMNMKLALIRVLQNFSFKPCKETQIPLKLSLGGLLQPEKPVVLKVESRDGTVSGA
Peroxisome proliferator-activated receptor alpha (Homo sapiens), sequence (Q07869 whole entry, looked up, the tested form may be a part): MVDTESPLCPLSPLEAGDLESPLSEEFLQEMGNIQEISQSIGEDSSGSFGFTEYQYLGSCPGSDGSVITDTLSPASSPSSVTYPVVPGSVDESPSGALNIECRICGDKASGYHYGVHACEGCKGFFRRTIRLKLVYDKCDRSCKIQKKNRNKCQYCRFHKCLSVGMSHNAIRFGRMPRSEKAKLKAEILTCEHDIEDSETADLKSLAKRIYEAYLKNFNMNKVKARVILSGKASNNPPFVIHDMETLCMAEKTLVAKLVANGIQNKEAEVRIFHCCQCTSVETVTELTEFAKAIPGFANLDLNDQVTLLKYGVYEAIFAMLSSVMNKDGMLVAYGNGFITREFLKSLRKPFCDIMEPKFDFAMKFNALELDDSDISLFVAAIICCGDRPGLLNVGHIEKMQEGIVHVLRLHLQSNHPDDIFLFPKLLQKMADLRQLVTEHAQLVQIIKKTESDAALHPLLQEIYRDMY

`C=C(C)CCl`: the Potency in assay [1] and in assay [2] was > 92 µM (inactive) in each case. For the same molecule, the Potency result in assay [3], in assay [4], in assay [10], in assay [11], in assay [14] and in assay [16] was “inactive” each time. The Potency result in assay [17] and in [20] was “inactive” in each case. Moreover, the outcome in assay [5], in assay [6], in assay [7], in assay [9], in [12] and in assay [13] was inactive. The outcome in assay [15] was inactive. Moreover, the caspase-3 activation in [8] is -0.774% (inactive). Moreover, the figures for the max response in [18] and in [19] were -6% and 1.24% (inactive), respectively.

`ClCCOCCCl`: the Potency in assay [1] and in assay [2] was > 92 µM (inactive) throughout. In addition, the Potency entry in [3], in [4], in assay [10], in [11], in [14] and in assay [16] was “inactive” each time. In addition, the Potency result in assay [17] and in assay [20] was “inactive” in each case. Also, the call in [5], in assay [6], in assay [7], in [9], in assay [12] and in assay [13] was inactive. The call in [15] was inactive. Also, the caspase-3 activation in [8] was -1.83% (inactive). In addition, the max response in [18] is 0.666%; in [19] it was -1.95% (inactive).

Regarding `O=S(=O)(Cl)c1ccccc1`, the Potency in assay [1] and in assay [2] was > 92 µM (inactive) in each case. Further, the Potency result in assay [3], in assay [4], in assay [10], in assay [11], in [14] and in assay [16] was “inactive” throughout. Further, the Potency entry in assay [17] and in assay [20] was “inactive” throughout. Besides, the result in [5], in assay [6], in [7], in assay [9], in [12] and in assay [13] was inactive. Further, the call in assay [15] was inactive. Further, in assay [8], the caspase-3 activation is -0.803% (inactive). Further, the max response in assay [18] was -12.3%; in assay [19], -0.206% (inactive) and -0.679% (inactive).

`N#CC(Cl)(Cl)Cl`: the Potency in assay [1] and in assay [2] was > 92 µM (inactive) in each case. In addition, the Potency result in assay [3], in assay [4], in assay [10], in assay [11], in [14] and in [16] was “inactive” in each case. Also, the Potency result in [17] and in assay [20] was “inactive” in each case. Moreover, the call in assay [5], in assay [6], in assay [7], in assay [9], in [12] and in assay [13] was inactive. Moreover, the outcome in assay [15] was inactive. The caspase-3 activation in [8] was 1.68% (inactive). Also, the max response was -10.8% in [18] and 9.56% (inactive) in [19].

On to `C=CCOCC1CO1` (stereo not given), for which the Potency in [1] and in assay [2] was > 92 µM (inactive) each time. Besides, the Potency result in assay [3], in [4], in [10], in [11], in [14] and in [16] was “inactive” in each case. Besides, the Potency entry in assay [17] and in [20] was “inactive” in each case. In addition, the result in assay [5], in [6], in assay [7], in assay [9], in assay [12] and in assay [13] was inactive. Also, the molecule was classed as inactive in assay [15]. In [8], the caspase-3 activation is 2.83% (inactive). The max response is 1.34% in [18] and 11.4% (inactive) in assay [19].
